{"source": "paper PMC7862700", "about": "“An all-to-all approach to the identification of sequence-specific readers for epigenetic DNA modifications on cytosine”", "experiment_in_all_cases": "DAPPL (digital affinity profiling via proximity ligation, sequencing); 10 mM Tris-HCl pH 7.5, 50 mM NaCl, 1 mM DTT, 4% glycerol, room temperature, 30 min; GST-TFs on glutathione beads, 16-mer random dsDNA library, 0.1% formaldehyde crosslink after washing; high values mean tight binding", "key": {"FEV": {"biological_target": "T1, FEV (Homo sapiens, UniProt Q99581 1-238)", "T1 sequence": "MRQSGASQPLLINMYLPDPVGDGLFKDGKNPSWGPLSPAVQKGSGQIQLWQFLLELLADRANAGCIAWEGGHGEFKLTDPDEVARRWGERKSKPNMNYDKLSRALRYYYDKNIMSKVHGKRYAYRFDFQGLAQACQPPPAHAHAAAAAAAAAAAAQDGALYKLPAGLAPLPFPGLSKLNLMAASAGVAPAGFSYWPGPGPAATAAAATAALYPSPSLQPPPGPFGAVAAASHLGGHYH", "settings": "protein: recombinant; tags: N-terminal GST; dsDNA, one strand shown", "outline": "(§1)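 Yeast served to express human transcription factors as GST fusions, which were then captured on glutathione beads and labelled with DNA barcodes. Pooled with a tag-only sample, they were incubated with 200 nmole of a 16-mer random double-stranded DNA library for 30 min at room temperature in Tris/NaCl/DTT/glycerol buffer, washed, crosslinked with 0.1% formaldehyde, ligated by proximity, amplified by PCR and sequenced. Dividing each hexamer's read frequency for a factor by its frequency for the tag-only sample gives the binding signal.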"}, "ETV5": {"biological_target": "ETV5 (Homo sapiens, UniProt P41161 1-510)", "sequence (P41161 whole entry)": "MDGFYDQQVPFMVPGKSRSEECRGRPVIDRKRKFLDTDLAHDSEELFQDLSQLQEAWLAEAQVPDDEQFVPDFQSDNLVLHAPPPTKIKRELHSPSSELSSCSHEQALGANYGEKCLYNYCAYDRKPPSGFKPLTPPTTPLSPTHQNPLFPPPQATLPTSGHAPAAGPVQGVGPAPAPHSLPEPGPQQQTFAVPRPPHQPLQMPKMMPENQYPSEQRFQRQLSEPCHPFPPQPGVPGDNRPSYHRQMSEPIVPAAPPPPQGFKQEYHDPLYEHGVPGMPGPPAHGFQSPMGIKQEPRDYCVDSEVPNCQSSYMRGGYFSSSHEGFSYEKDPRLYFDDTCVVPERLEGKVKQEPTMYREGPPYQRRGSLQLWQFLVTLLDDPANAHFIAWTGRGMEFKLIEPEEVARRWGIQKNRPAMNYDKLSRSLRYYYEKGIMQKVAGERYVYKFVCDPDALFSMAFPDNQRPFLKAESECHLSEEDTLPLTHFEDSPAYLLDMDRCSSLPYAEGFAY", "settings": "protein: recombinant; tags: N-terminal GST; dsDNA, one strand shown", "outline": "as §1"}, "HSF1": {"biological_target": "HSF1 (Homo sapiens, UniProt Q00613 1-529)", "sequence (Q00613 whole entry)": "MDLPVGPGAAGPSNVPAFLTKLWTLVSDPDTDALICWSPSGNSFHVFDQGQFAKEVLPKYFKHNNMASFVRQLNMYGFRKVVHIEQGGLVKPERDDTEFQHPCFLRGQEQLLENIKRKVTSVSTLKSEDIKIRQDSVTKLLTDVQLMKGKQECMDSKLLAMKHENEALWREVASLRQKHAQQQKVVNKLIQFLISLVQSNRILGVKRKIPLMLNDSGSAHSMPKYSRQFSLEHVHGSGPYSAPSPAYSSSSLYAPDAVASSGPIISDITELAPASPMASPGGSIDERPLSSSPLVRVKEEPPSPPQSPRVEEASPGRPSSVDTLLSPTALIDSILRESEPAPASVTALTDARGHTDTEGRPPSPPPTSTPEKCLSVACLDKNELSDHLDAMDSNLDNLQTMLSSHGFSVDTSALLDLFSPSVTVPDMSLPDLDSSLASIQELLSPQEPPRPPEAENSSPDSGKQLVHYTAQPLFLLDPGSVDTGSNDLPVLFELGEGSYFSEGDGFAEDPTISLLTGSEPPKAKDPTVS", "settings": "protein: recombinant; tags: N-terminal GST; chain copies: 3; dsDNA, one strand shown", "outline": "as §1"}, "SPIC": {"biological_target": "T2, SPIC (Homo sapiens, UniProt Q8N5J4 1-248)", "T2 sequence": "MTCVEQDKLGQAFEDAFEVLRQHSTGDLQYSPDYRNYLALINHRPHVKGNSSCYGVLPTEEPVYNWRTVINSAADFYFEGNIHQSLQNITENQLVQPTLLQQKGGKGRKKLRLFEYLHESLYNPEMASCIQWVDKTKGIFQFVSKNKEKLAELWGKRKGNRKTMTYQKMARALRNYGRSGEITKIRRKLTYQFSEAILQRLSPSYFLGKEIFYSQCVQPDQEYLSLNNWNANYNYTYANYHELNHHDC", "settings": "protein: recombinant; tags: N-terminal GST; dsDNA, one strand shown", "outline": "as §1"}, "ELF4": {"biological_target": "ELF4 (Homo sapiens, UniProt Q99607 1-663)", "sequence (Q99607 whole entry)": "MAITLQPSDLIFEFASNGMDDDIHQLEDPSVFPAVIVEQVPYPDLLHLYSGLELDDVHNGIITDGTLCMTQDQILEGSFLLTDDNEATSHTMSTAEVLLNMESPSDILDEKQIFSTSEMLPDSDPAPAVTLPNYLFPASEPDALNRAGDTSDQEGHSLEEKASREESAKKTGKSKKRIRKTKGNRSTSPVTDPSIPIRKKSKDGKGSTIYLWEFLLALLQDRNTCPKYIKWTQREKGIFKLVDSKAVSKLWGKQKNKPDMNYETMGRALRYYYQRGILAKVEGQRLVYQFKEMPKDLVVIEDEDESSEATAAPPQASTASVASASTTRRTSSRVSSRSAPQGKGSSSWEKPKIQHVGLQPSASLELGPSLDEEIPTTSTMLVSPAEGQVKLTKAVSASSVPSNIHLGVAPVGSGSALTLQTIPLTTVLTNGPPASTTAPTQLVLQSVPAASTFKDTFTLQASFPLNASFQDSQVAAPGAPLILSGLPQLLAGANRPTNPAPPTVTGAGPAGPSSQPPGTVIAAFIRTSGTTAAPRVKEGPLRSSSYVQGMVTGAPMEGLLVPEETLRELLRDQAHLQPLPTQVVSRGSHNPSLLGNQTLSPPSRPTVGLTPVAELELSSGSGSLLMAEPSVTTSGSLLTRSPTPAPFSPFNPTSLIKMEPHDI", "settings": "protein: recombinant; tags: N-terminal GST; dsDNA, one strand shown", "outline": "as §1"}, "ELK4": {"biological_target": "T3, ELK4 (Homo sapiens, UniProt P28324-2 1-405)", "T3 sequence": "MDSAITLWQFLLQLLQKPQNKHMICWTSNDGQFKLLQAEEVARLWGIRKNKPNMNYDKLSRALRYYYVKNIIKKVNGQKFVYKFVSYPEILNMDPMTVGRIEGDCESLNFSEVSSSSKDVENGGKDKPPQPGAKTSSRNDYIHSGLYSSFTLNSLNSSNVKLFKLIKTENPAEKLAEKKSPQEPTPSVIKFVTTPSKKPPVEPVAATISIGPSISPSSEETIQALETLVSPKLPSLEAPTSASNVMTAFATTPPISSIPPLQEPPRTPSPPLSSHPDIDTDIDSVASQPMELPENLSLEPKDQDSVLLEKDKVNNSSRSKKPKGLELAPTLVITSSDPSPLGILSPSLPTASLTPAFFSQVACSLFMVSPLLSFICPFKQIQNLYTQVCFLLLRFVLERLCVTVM", "settings": "protein: recombinant; tags: N-terminal GST; dsDNA, one strand shown", "outline": "as §1"}, "ETV2": {"biological_target": "T4, ETV2 (Homo sapiens, UniProt O00321 1-342)", "T4 sequence": "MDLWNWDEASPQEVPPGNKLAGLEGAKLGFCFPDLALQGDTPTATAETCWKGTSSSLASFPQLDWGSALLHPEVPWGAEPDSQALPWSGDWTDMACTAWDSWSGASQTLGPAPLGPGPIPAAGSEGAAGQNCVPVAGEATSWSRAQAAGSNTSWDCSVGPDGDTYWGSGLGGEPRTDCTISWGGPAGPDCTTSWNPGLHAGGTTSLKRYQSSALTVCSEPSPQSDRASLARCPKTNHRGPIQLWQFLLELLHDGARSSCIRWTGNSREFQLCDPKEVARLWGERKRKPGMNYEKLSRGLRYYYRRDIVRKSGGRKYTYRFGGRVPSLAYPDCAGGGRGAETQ", "settings": "protein: recombinant; tags: N-terminal GST; dsDNA, one strand shown", "outline": "as §1"}, "ELF3": {"biological_target": "T5, ELF3 (Homo sapiens, UniProt P78545 1-371)", "T5 sequence": "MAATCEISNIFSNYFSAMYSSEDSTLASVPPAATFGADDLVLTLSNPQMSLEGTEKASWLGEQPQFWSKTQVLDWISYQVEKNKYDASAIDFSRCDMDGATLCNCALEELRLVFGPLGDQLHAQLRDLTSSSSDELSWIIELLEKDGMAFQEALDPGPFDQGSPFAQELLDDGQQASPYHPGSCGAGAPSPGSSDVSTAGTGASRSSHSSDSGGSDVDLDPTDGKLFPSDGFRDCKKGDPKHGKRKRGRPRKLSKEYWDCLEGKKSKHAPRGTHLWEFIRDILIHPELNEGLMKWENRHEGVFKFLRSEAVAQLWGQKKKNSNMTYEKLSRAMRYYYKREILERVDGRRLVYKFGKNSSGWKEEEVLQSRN", "settings": "protein: recombinant; tags: N-terminal GST; dsDNA, one strand shown", "outline": "as §1"}, "CRX": {"biological_target": "CRX (Homo sapiens, UniProt O43186 1-299)", "sequence (O43186 whole entry)": "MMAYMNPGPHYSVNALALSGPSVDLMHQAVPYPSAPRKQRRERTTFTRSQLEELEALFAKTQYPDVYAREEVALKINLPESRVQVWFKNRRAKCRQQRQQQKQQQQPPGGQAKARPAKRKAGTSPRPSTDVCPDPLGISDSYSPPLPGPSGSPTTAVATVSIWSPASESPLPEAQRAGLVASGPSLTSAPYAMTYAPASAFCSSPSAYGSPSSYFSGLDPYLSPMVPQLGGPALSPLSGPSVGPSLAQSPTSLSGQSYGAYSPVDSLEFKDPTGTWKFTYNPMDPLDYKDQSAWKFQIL", "settings": "protein: recombinant; tags: N-terminal GST; dsDNA, one strand shown", "outline": "as §1"}, "ETV1": {"biological_target": "ETV1 (Homo sapiens, UniProt P50549 1-477)", "sequence (P50549 whole entry)": "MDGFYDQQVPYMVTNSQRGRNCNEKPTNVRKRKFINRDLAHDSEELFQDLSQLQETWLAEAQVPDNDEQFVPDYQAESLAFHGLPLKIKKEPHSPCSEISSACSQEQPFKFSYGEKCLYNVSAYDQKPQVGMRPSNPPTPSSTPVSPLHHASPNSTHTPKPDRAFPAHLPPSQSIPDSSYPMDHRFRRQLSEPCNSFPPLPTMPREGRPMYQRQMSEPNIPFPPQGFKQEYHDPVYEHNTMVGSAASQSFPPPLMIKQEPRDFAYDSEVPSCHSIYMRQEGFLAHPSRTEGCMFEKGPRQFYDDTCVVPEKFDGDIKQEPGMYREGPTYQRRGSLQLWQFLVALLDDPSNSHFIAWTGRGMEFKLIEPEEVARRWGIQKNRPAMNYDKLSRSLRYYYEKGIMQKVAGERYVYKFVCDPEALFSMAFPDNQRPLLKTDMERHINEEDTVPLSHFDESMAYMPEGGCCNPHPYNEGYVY", "settings": "protein: recombinant; tags: N-terminal GST; dsDNA, one strand shown", "outline": "as §1"}}}
{"sequence": "AACCCT", "values": [{"measurement": "binding signal", "setting": "FEV", "value": "1.29 fold enrichment (6-mer frequency, TF over GST control)"}, {"measurement": "binding signal", "setting": "ETV5", "value": "1.31 fold enrichment (6-mer frequency, TF over GST control)"}, {"measurement": "binding signal", "setting": "HSF1", "value": "1.24 fold enrichment (6-mer frequency, TF over GST control)"}, {"measurement": "binding signal", "setting": "SPIC", "value": "1.18 fold enrichment (6-mer frequency, TF over GST control)"}, {"measurement": "binding signal", "setting": "ELF4", "value": "1.34 fold enrichment (6-mer frequency, TF over GST control)"}, {"measurement": "binding signal", "setting": "ELK4", "value": "1.24 fold enrichment (6-mer frequency, TF over GST control)"}, {"measurement": "binding signal", "setting": "ETV2", "value": "1.2 fold enrichment (6-mer frequency, TF over GST control)"}, {"measurement": "binding signal", "setting": "ELF3", "value": "1.33 fold enrichment (6-mer frequency, TF over GST control)"}, {"measurement": "binding signal", "setting": "CRX", "value": "1.39 fold enrichment (6-mer frequency, TF over GST control)"}, {"measurement": "binding signal", "setting": "ETV1", "value": "1.38 fold enrichment (6-mer frequency, TF over GST control)"}]}
